Screens as filed in PubChem BioAssay.
Most compounds without a hit are left out; they make up all but 3.1% or so of the library.
VDR inhibitor = vitamin D3 receptor (human) inhibition; VDR-SRC2-3 peptide fluorescence polarization, 2 h; P11473; 400,000 tested, 0.93% active; Potency, µM, inactives show max response, negative = inhibition, actives largely listed as inhibitors; note: % is set by controls: 0 for no effect and ±100 for the full control effect
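Measured by FP: displacement of SRC2-3 coactivator peptide from VDR by library compounds, following a two-hour ambient incubation.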
ASM inhibitor = inhibitors of human secretory acid sphingomyelinase; 340,000 tested, 0.006% active; P17405; placental ASM, HMU-PC fluorogenic substrate, 60 min; Potency, µM (series often up to 57.5 µM), without a hit: top-dose activity change, negative = inhibition, most hits filed as inhibitors
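qHTS format. ASM enzyme prepared from human placenta hydrolyses the fluorogenic substrate HMU-PC0 (9 uM final) over 60 min at 37 °C after a 10 min compound preincubation.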
PLK1 PBD block = blocks phosphopeptide binding to human PLK1 polo-box domain; P53350; Plk1 PBD binding of FITC phosphopeptide, fluorescence polarization; Potency, µM, for the others: max response, negative = inhibition, actives largely listed as inhibitors; 360,000 tested, 2.8% active; AID 720504; note: series mostly up to about 57 µM; % is set by controls: 0 for no effect and ±100 for the full control effect; nearly all actives have a fitted effect of over 65% in size
TDP1 inh = inhibitors of human tyrosyl-DNA phosphodiesterase TDP1 | Q9NUW8 | recombinant TDP1, AlphaScreen DNA substrate cleavage | Potency, µM (highest dose often 130 µM), for inactives: at the top dose activity change, negative = inhibition, actives largely listed as inhibitors | 350,000 tested, 0.28% active | AID 485290; note: % is set by controls: 0 for no effect and ±100 for the full control effect; nearly all actives have a fitted effect of over 40% in size
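Tdp1 1 nM final; 15 min RT w/ cpd; substrate 15 nM, 5 min; beads 10 ug/ml, 10 min; AlphaScreen read. Neg ctrl: no enzyme.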
Pin1 inh = inhibitors of human Pin1; Q13526; Pin1 FP peptide displacement, HiFluor488, 10 min; Potency, µM (highest dose often 115 µM), for the others: at the highest dose activity, negative = inhibition, actives largely listed as inhibitors; 390,000 tested, 0.009% active; active = well fitted inhibition curve with a large enough effect in the polarisation, with a control signal flat, not every such curve was filed as active; inconclusive = small, poorly fitted or top-dose-only effect, or effect the other way, or a change in a side signal; inactive = no such curve, though single readings can be large or run the other way; the % refers to the polarisation; note: % is set by controls: 0 for no effect and ±100 for the full control effect
Target sequence (Q13526 whole entry, looked up): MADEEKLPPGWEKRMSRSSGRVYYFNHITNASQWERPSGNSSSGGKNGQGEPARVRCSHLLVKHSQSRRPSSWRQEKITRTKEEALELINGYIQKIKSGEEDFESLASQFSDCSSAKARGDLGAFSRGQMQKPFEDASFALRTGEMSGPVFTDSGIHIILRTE
Tb PFK inh = blocks T. brucei phosphofructokinase. 330,000 tested, 0.17% active. T. brucei PFK, ADP-Glo luminescence. Potency, µM (top dose mostly 57.5 µM), inactives show at the top dose activity, negative = inhibition, usual class: inhibitors. AID 485367. O15648;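 note: 0% = uninhibited 1x PFK enzyme wells and -100% = no-enzyme wells; nearly all actives have a fitted effect of over 60% in size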
Target sequence (O15648 whole entry, looked up): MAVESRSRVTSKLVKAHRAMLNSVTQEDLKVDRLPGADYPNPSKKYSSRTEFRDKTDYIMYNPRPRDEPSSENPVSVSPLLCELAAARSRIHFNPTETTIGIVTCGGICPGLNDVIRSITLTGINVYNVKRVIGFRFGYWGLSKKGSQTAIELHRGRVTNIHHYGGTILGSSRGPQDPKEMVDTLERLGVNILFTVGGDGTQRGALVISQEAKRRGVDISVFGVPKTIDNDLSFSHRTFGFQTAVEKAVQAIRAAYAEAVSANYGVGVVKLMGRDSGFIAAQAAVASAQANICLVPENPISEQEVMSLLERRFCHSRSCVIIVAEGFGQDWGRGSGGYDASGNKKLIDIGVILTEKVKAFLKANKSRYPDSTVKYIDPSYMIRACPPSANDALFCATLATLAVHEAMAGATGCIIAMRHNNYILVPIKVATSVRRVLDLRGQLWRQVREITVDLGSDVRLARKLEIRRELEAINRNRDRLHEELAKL
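Luminescent ADP detection (ADP-Glo, two-step: ATP depletion then ADP-to-ATP conversion for luciferase) reported PFK activity after 45 min room-temperature reaction of 1.25 nM enzyme with 0.5 mM F6P and 0.1 mM ATP at pH 8.0.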
An asterisk follows results filed as active; i = inactive; ? = inconclusive; . = no result given; [ ] = dose if it differs, or a comment. Unless noted, calls come from the whole dose curve; as a rule, active = well fitted curve in the direction sought with a large enough effect; inconclusive = small, poorly fitted or top-dose-only effect, or another doubt; inactive = no such curve, though single readings can be large; an effect the other way counts as inactive or inconclusive. Potency is the fitted concentration of half-maximal effect.

SMILES	VDR inhibitor	ASM inhibitor	PLK1 PBD block	TDP1 inh	Pin1 inh	Tb PFK inh
O=C(COC(=O)c1cc(-c2cccs2)nc2ccccc12)NCc1ccco1	-12%	261%	?	-10%	7%	?
Cc1csc(C(C)NC(=O)c2ccc(OC3CCN(CCc4ccccc4)CC3)cc2)n1 (stereo unspecified)	-19%	3%	30µM*	5%	-25%	-5%
O=C(c1ccc(-c2cccc(Cl)c2Cl)o1)N1CCOCC1	-9%	3%	-14%	-4%	1%	-7%
Cc1cccc(Cn2c(CNS(=O)(=O)c3ccc(C(C)C)cc3)nc3cccnc32)c1	13%	.	.	-2%	-3%	.
Cc1ccccc1OCc1ccc(-c2nc(C#N)c(NCCCN(C)C)o2)o1	13%	.	.	2%	5%	.
CC(C)(C)CNc1nc(C#N)nc(Nc2ccccc2)n1	.	.	.	7%	-11%	.
NC(=O)CN1C(=O)NC(c2ccccc2)(c2ccccc2)C1=O	4%	3%	-7%	45µM*	-1%	-5%
CCOC(=O)C1CCN(CCC(=O)Nc2ccccc2Cl)CC1	3%	-2%	24µM*	7%[12.3 µM]	2%	-1%
CN1C(=O)C(=O)/C(=C(/O)c2ccc(Br)cc2)C1c1ccccc1F (stereo unspecified)	0%	-1%	34µM*	.	-11%	2%
COc1ccccc1N1C(=N)S/C(=C\c2ccc(-c3ccccc3C(=O)O)o2)C1=O	-16%	-2%	-14%	11µM*	?	-9%
O=C(NCc1ccccc1)C1CCN(S(=O)(=O)c2ccc3c(c2)CCCN3C(=O)C2CCC2)CC1	-4%	.	.	3%	-1%	.
NC(=O)/C(=C/c1ccco1)C(N)=S	-18%	-1%	?	10µM*	-23%	-19%
COC(=O)CC1C(=O)NCCN1C(=S)NC(=O)c1sc2ccccc2c1Cl (stereo unspecified)	-5%	-1%	19µM*	.	-11%	0%
Cc1cc(C(=O)c2ccccc2)cc(C)c1O	-5%	0%	2%	.	-5%	.
CC1=CC(=Nc2c(C)n(C)n(-c3ccccc3)c2=O)C=CC1=O	.	.	.	.	.	-5%
O=C(Nc1ccc(Cl)cc1)Nc1cc(S(=O)(=O)N2CCOCC2)ccc1N1CCCC1	-4%	-7%	-11%	-7%	20%	-9%
COc1ccc(N2CC(C(=O)N/N=C/c3cccs3)CC2=O)cc1 (stereo unspecified)	-13%	-3%	24µM*	3%	11%	-6%
CN(C)C(=O)C1CCN(c2nc(-c3ccc(Br)cc3)cs2)CC1	.	.	.	.	-6%	.
CC(/C=C1\SC(=S)N(C(C(=O)O)c2ccccc2)C1=O)=C\c1ccccc1 (stereo unspecified)	-17%	-8%	27µM*	5%	.	-2%
CCOC(=O)CN1C(=O)S/C(=C/c2ccc(OC)c([N+](=O)[O-])c2)C1=O	-3%	-23%	-8%	5%	2%	2%
O=C(O)CCc1ccc(-c2ccccc2)n1CC(=O)O	-5%	8%	-1%	0%	-6%	19%
CC(=O)c1ccc2c(c1)c(C#N)c1ccccc1[n+]2[O-]	-14%	39%	2.4µM*	.	?	-9%
CC(C)NCC(O)COCc1ccc(Cl)cc1 (stereo unspecified)	13%	2%	-4%	2%	2%	1%
COc1cccc(OCCNCc2ccccc2)c1	?	1%	17µM*	.	-2%	1%
O=c1c(-c2ccc(F)cc2)nc2cnc(N3CCNCC3)nc2n1-c1ccccc1	-7%	.	.	.	.	.
SMILES	VDR inhibitor	ASM inhibitor	PLK1 PBD block	TDP1 inh	Pin1 inh	Tb PFK inh
C=CCOn1c(=O)c(-c2cccs2)[n+]([O-])c2ccccc21	-11%	86%	0.84µM*	7%	-11%	-3%
Cc1cccc(CC2C(=O)Nc3ccccc32)c1 (stereo unspecified)	6%	.	.	-2%	0%	.
C=CS(=O)(=O)c1ccc(Oc2ccc(S(=O)(=O)C=C)cc2)cc1	45µM*	2%	24µM*	2%	22%	-24%
Cc1c(OCC(=O)NC(Cc2ccc(Cl)cc2)C(=O)O)ccc2c(-c3ccccc3)cc(=O)oc12 (stereo unspecified)	-11%	18%	67µM*	.	-11%	-7%
Cc1nn(C)c(NC(=O)c2ccc(Cl)cc2)c1Cl	13%	1%	0%	.	0%	3%
CC(=O)c1ccc(N2C(=O)C3C(C2=O)C(C(=O)c2ccc(Cl)cc2)N2CCCC32)cc1 (stereo unspecified)	-17%	17%	11µM*	7%	?	0%
O=C(CCN1C(=O)S/C(=C\c2ccc(Cl)cc2)C1=O)Nc1ccc(C(=O)O)cc1	-7%	1%	-27%	28µM*	.	0%
CCOc1ccccc1OCc1nn2c(COc3ccccc3)nnc2s1	32µM*	-19%	4.7µM*	5%	-2%	-1%
O=C(O)CNS(=O)(=O)c1ccc2c(c1)CCCC2	19%	-1%	1%	50µM*	1%	0%
Cc1[nH]c(=O)[nH]c(=O)c1Sc1ccccc1[N+](=O)[O-]	-9%	4%	21µM*	3%	-7%	1%
CCCN(Cc1cccs1)C(=O)Nc1ccc(F)c(Cl)c1	-1%	.	.	-9%	9%	.
CCOC(=O)C1=C(C)NC(=S)NC1c1ccc(-c2ccc(Cl)cc2)o1 (stereo unspecified)	-21%	-11%	-12%	11%	61%	10%
CCOc1ccc(NC(=O)CCNS(=O)(=O)c2ccc3c(c2)CC(C)N3C(C)=O)cc1 (stereo unspecified)	?	0%	3µM*	1%	-4%	0%
COc1ccc(CCn2c(C)ccc2C)cc1OC	.	.	.	2%	.	-1%
O=C(COC(=O)COc1ccc(Cl)cc1)NCc1ccc2c(c1)OCO2	-11%	4%	1%	1%	-1%	-3%
CCOCCCNC(=O)C(c1ccc(C)cc1)N(Cc1ccc2c(c1)OCO2)C(=O)c1ccc(NC(C)=O)cc1 (stereo unspecified)	-5%	.	.	0%	0%	.
CCOC(=O)c1c(/N=C/c2ccccc2O)sc2c1CCC2	-7%	3%	?	5%	-4%	2%
O=c1[nH]c(Cc2ccc(F)cc2)nc2scc(-c3ccc(F)cc3)c12	?	-3%	6µM*	4%	18%	-4%
CSc1nnc2c(n1)OC1(Nc3ccccc3-2)C(=O)Nc2ccccc21 (stereo unspecified)	-17%	-2%	27µM*	0%	0%	-1%
COc1ccc(S(=O)(=O)N2Cc3ccccc3CC2C(=O)O)cc1 (stereo unspecified)	-4%	-3%	-14%	28µM*	-25%	?
O=C1/C(=C/c2ccncc2)CCc2ccccc21	?	2%	-4%	3%	2%	-25%
COc1ccccc1-c1nccc(NC2CCNCC2)n1	-3%	.	.	.	.	.
CC1CCCCC1NC(=O)/C(C#N)=C/c1ccc(F)c(F)c1 (stereo unspecified)	6%	3%	-3%	3%	-1%	5%
COc1cc(/C=C(/C#N)c2nc(-c3cc4ccccc4oc3=O)cs2)ccc1O	-6%	.	.	0%[12.3 µM]	0%	.
